Results on 14 molecules are retold here after PubChem BioAssay (NCI).

Each structure is given as a SMILES string. About 83,000 compounds went through this panel and 20% of them were active in at least one assay; those are over-represented in the sample as a whole.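 Percent growth is the endpoint: 0 to 100 indicates growth inhibition (40 means 60% inhibition), 0 means no net growth, and negative values indicate cell death.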 A number with no mark means an inactive call. The source made the active and inactive calls. How the source made its calls: active means growth percent below 10; inactive means the rest.

Test systems include NCI-H23 lung; NCI-H226 lung; NCI-H322M lung; HOP-62 NSCLC; NCI-H460 lung; HOP-92 NSCLC; NCI-H522 lung; A549/ATCC NSCLC; 786-0 renal; COLO 205 colon.
Common to all, as to assay: NCI-60 one-dose screen, 48 h (100 = growth as untreated, 0 = no growth, -100 = all killed)
Common to all, as to conditions: 10 µM unless noted

With `N#Cc1c(-c2ccc(Br)cc2)nc2n[nH]c(-c3ccc(Br)cc3)c2c1-c1ccc(C(F)(F)F)cc1`, the growth was 15% with NCI-H23 lung; 21.7% in the assay on NCI-H226 lung; 43.1% in the assay on NCI-H322M lung; 40.3% in the assay with HOP-62 NSCLC; 3.96% (active) in the assay with NCI-H460 lung; -17.3% (active) in the assay on HOP-92 NSCLC. Moreover, the growth in the assay with NCI-H522 lung was 10.1%; in the assay on A549/ATCC NSCLC it was 27.4%; in the assay on 786-0 renal, 27.6%; in the assay on COLO 205 colon it was -70.5% (active).
As for `O=C(O)c1cccc(-c2ccc(/C=N/NC(=O)c3[nH]c4ccc(Br)cc4c3-c3ccccc3)o2)c1`, the growth in the assay on NCI-H23 lung is 86.5%; in the assay on NCI-H226 lung, 87.9%; in the assay on NCI-H322M lung, 78.9%; in the assay on HOP-62 NSCLC, 68.9%; in the assay with NCI-H460 lung it was 95.3%; in the assay with HOP-92 NSCLC, 69.1%. Further, the growth in the assay on NCI-H522 lung is -12.6% (active); with A549/ATCC NSCLC, 100%; with 786-0 renal, 84.6%; in the assay with COLO 205 colon, 114%.
On to `Clc1cccc(-c2ccc(OCCCN3CCN(c4ccncc4)CC3)cc2)c1`, for which the growth with NCI-H23 lung was 19.1%; in the assay on NCI-H226 lung, 41.3%; in the assay with NCI-H322M lung, 53.4%; with HOP-62 NSCLC it was -49.1% (active); with NCI-H460 lung, -67.5% (active); in the assay with HOP-92 NSCLC, -1.12% (active). The growth in the assay with NCI-H522 lung was -4.23% (active); with A549/ATCC NSCLC, -11.9% (active); in the assay on 786-0 renal, -79.5% (active); in the assay on COLO 205 colon it was -86.1% (active).
For the molecule `COc1ccc(C2=NN(c3ccccc3)C(c3ccc(OC)c(OCc4ccccc4)c3)C2)cc1OC` (stereo not given), the growth with NCI-H23 lung is 99.8%; with NCI-H226 lung, 85.4%; in the assay on NCI-H322M lung it was 102%; with HOP-62 NSCLC, 96.7%; in the assay on NCI-H460 lung, 105%; with HOP-92 NSCLC it was 109%. Besides, the growth is 78.2% in the assay on NCI-H522 lung, 101% in the assay with A549/ATCC NSCLC, 90.9% in the assay on 786-0 renal and 115% in the assay on COLO 205 colon.
`O=C(c1ccc(Cl)cc1)c1ccc(OCCCN2CCN(c3ccncc3)CC2)cc1`: the growth in the assay on NCI-H23 lung is 38.4%; in the assay with NCI-H226 lung, 49.4%; with NCI-H322M lung, 82.1%; in the assay with HOP-62 NSCLC it was 38.7%; in the assay with NCI-H460 lung it was 48.6%; in the assay with HOP-92 NSCLC it was 14.9%. Besides, the growth was 52.6% in the assay on NCI-H522 lung, 55.5% in the assay on A549/ATCC NSCLC, 33.5% in the assay on 786-0 renal and -49.7% (active) with COLO 205 colon.
Regarding `CN(C)c1ccnc(CNCCSC2(c3ccccc3)c3ccccc3C=Cc3ccccc32)c1`, the growth with NCI-H23 lung was -30.6% (active); in the assay on NCI-H226 lung, 16.7%; in the assay with NCI-H322M lung, 29.1%; in the assay on HOP-62 NSCLC, 9.26% (active); in the assay with NCI-H460 lung it was -87.4% (active); with HOP-92 NSCLC it was -17.2% (active). The growth with NCI-H522 lung is -73.6% (active); in the assay on A549/ATCC NSCLC it was 0.815% (active); in the assay on 786-0 renal, -46.8% (active); in the assay with COLO 205 colon, -84.7% (active).
In the case of `COc1ccc(C(=O)/C=C/c2cccc(Cl)c2)cc1S(N)(=O)=O`, the growth is -10.4% (active) in the assay on NCI-H23 lung; 38.3% with NCI-H226 lung; 10.7% in the assay with NCI-H322M lung; -37.4% (active) in the assay on HOP-62 NSCLC; 3.05% (active) with NCI-H460 lung; 85.8% in the assay on HOP-92 NSCLC. Moreover, the growth in the assay with NCI-H522 lung is -50.1% (active); in the assay on A549/ATCC NSCLC, -81.7% (active); in the assay with 786-0 renal, -57.3% (active); in the assay on COLO 205 colon, -65.1% (active).
Take `Nc1nnc(-c2c[nH]c3ncc(Br)cc23)c(-c2c[nH]c3ccc(F)cc23)n1`: the growth in the assay with NCI-H23 lung was 33.3%; with NCI-H226 lung, 50.2%; in the assay on NCI-H322M lung, 50.5%; in the assay on HOP-62 NSCLC it was 46.6%; in the assay on NCI-H460 lung it was 25.7%; in the assay on HOP-92 NSCLC, 72.9%. The growth in the assay on NCI-H522 lung was 50.5%; in the assay on A549/ATCC NSCLC, 40.7%; in the assay on 786-0 renal, 39.2%; in the assay with COLO 205 colon, 16.2%.
`Cc1ccc([C@H]2C(C(=O)c3ccc(Cl)cc3)C3(N[C@@H]2c2ccccc2)C(=O)Nc2ccc(Br)cc23)cc1` (stereo not given in full): the growth was 61.4% in the assay on NCI-H23 lung; 66.7% in the assay with NCI-H226 lung; 69.1% with NCI-H322M lung; 69.9% with HOP-62 NSCLC; 55.6% in the assay with NCI-H460 lung; 21.9% with HOP-92 NSCLC. In addition, the growth with NCI-H522 lung was 46.5%; with A549/ATCC NSCLC it was 38.4%; in the assay on 786-0 renal, 45.8%; in the assay with COLO 205 colon it was 49.3%.
Take `Cc1cc2c(cc1Cl)C(=O)/C(=C/c1ccccc1)O2`: the growth in the assay with NCI-H23 lung was 0.835% (active); with NCI-H226 lung, 14.6%; with NCI-H322M lung, 73.5%; in the assay with HOP-62 NSCLC, 21.8%; in the assay with NCI-H460 lung, 24.6%; in the assay with HOP-92 NSCLC, 44.4%. Moreover, the growth in the assay on NCI-H522 lung was -75% (active); in the assay with A549/ATCC NSCLC, -59.7% (active); with 786-0 renal it was -38.5% (active); in the assay on COLO 205 colon, 32.7%.
Turning to `N/C(=N\c1nc2ccccc2s1)NC(=O)NCCCCCCO`, the growth in the assay on NCI-H23 lung was 31.4%; with NCI-H226 lung it was 36.2%; in the assay with NCI-H322M lung, 71.1%; in the assay with HOP-62 NSCLC it was 43.5%; in the assay on NCI-H460 lung, 59.3%; in the assay with HOP-92 NSCLC it was 22%. Besides, the growth in the assay with NCI-H522 lung was 36%; in the assay with A549/ATCC NSCLC, 55%; in the assay on 786-0 renal, 58.7%; in the assay on COLO 205 colon, 88.1%.
Take `COc1ccc(/C=C2\C(=O)Nc3ccc(Cl)cc32)cc1OCc1ccccn1`: the growth in the assay with NCI-H23 lung was 31.6%; in the assay with NCI-H226 lung, 15.6%; with NCI-H322M lung it was 56%; in the assay on HOP-62 NSCLC, 14.6%; in the assay on NCI-H460 lung, 26.4%; in the assay on HOP-92 NSCLC, -12.7% (active). Further, the growth with NCI-H522 lung is 81.1%; in the assay on A549/ATCC NSCLC, 41%; with 786-0 renal it was -18.6% (active); with COLO 205 colon, 77.8%.
For the molecule `CC1=C(C(=O)c2ccccc2)C(c2cccc3ccccc23)n2c(nc3ccccc32)N1` (stereo not given), the growth was 56.5% in the assay with NCI-H23 lung; 50% in the assay with NCI-H226 lung; 87.5% in the assay with NCI-H322M lung; 40.4% in the assay with HOP-62 NSCLC; 87% with NCI-H460 lung; 60.4% in the assay with HOP-92 NSCLC. In addition, the growth in the assay on NCI-H522 lung was 66.5%; with A549/ATCC NSCLC, 40.8%; in the assay on 786-0 renal, 70.6%; in the assay with COLO 205 colon it was 65.3%.
For the molecule `O=C(N=Nc1c(O)[nH]c2ccc(Cl)cc12)c1ccc2nc(-c3ccccc3)[nH]c2c1`, the growth in the assay on NCI-H23 lung is 29.9%; in the assay with NCI-H226 lung, 91.1%; with NCI-H322M lung, 15.8%; in the assay on HOP-62 NSCLC it was 81.3%; in the assay on NCI-H460 lung, 26.3%; with HOP-92 NSCLC it was 77%. Also, the growth in the assay on NCI-H522 lung was 8.85% (active); in the assay with A549/ATCC NSCLC, 94.3%; in the assay with 786-0 renal it was 47.4%; with COLO 205 colon, 62%.
